Inconclusive results are not listed. Unmarked numbers belong to inactive results. Activity calls are given as the source filed them. Calls follow the shape of the dose curve; as a rule, active = well fitted inhibition curve with a large enough effect; inconclusive = small, poorly fitted or top-dose-only effect; inactive = no such curve, though single readings can be large or run the other way.
Each molecule was assayed against Rap guanine nucleotide exchange factor 4 (Homo sapiens) (UniProt Q8WZA2) (assay: Confirmatory qHTS for antagonist of cAMP-regulated guanine nucleotide exchange factor 4 (EPAC2) (AID 1645885; also: nearly all actives have a fitted effect of over 25% in size)). Conditions: EPAC2 Rap1B-BODIPY-GDP exchange fluorescence, biochemical; series mostly up to 12.7 µM; activity change, negative = inhibition: at the top concentration.
% is scaled to controls: 0 for no effect and ±100 for the full control effect; potency is read from the fitted curve at half-maximal effect.

Rap guanine nucleotide exchange factor 4 (Homo sapiens), sequence (Q8WZA2 whole entry, looked up): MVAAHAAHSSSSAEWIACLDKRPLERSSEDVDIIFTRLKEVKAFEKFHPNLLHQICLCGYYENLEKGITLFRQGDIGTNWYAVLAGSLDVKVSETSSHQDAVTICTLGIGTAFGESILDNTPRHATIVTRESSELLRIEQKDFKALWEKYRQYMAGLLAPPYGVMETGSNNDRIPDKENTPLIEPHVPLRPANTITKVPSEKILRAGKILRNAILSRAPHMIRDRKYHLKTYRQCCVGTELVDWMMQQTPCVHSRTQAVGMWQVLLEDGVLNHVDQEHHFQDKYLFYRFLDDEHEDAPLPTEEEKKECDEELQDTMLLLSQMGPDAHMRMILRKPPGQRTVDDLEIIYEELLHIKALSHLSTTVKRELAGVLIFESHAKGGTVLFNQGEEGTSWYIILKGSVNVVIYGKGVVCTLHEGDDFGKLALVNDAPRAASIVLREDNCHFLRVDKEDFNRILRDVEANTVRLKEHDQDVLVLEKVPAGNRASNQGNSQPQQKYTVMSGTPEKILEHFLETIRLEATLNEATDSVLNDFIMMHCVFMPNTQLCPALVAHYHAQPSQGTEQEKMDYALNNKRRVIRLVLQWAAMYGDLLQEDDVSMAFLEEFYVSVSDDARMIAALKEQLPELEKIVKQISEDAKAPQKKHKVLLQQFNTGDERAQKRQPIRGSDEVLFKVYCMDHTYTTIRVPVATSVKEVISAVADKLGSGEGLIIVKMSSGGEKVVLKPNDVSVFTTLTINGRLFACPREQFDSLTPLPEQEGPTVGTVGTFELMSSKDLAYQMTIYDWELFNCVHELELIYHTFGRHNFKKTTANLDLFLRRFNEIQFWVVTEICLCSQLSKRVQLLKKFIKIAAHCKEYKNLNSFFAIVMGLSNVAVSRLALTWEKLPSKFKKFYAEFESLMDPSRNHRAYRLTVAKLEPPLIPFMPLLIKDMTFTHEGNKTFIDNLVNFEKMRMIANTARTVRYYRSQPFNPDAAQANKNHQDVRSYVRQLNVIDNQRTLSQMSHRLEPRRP

Row | Structure (SMILES) | activity change, negative = inhibition | Potency
1 | COc1cccc(C(=O)NC(=S)N2c3ccccc3CC2C)c1OC (configuration not stated) | -12.9% | –
2 | COc1ccc(OCC(=O)OCCNC(=O)c2cccnc2)cc1 | 0.568% | –
3 | O=C1COc2ccc(C(=O)COC(=O)c3ccc([N+](=O)[O-])cc3Cl)cc2N1 | 48% [at 114 µM] | –
4 | Cc1cccc(C)c1Nc1nn2c(=O)c3cc4c(cc3nc2s1)OCO4 | 4.38% | –
5 | O=C(c1ccco1)N(Cc1cccs1)c1ccc(F)cc1 | 3.02% | –
6 | Cc1ccc(N=Cc2cc(Cc3ccccc3Cl)cc([N+](=O)[O-])c2O)c(O)c1 | -33.6% [at 114 µM] | –
7 | O=C(O)c1ccc(/C=N/NC(=O)c2ccc(CN3c4cccc5cccc(c45)S3(=O)=O)cc2)cc1 | -11% | –
8 | C/C(Cc1ccccc1)=N\NC(=O)c1cccnc1 | -0.376% | –
9 | COc1cccc2c1Oc1ncccc1N(C(=O)CCC(=O)NCc1cccc(C)c1)C2 | 33% [at 114 µM] | –
10 | CCOc1ccc2nc(S(=O)(=O)NC(=O)C3(C)CCN3C(=O)CCc3cccs3)sc2c1 (configuration not stated) | 0.959% | –
11 | CCOc1cc(/C=C2\SC(=S)N(NS(=O)(=O)c3ccc(C)cc3)C2=O)ccc1O | 30.7% [at 114 µM] | –
12 | COc1ccc(C2c3ccsc3CCN2C(C)=O)cc1 (configuration not stated) | 45.4% [at 114 µM] | –
13 | CCC(C)(C)NC(=O)C(c1ccccn1)N(C(=O)c1csnn1)C1CCCCC1 (configuration not stated) | 10.4% [at 114 µM] | –
14 | O=C1CCC/C(=N/NC(=O)c2sc3ccccc3c2Cl)C1 | – | 16.9 µM (active)
15 | CCN(CC)c1ccc2cc(C(C)=O)c(=O)oc2c1 | 80.8% [at 114 µM] | –
16 | COC(=O)c1ccccc1NC(=O)c1nn(-c2ccc(OC)cc2)c(=O)c2c1c1ccccc1n2C | -7.22% | –
17 | CCOC(=O)C1=C(CC)OC(N)=C(C#N)C1c1ccc(OC)c(OC)c1OC (configuration not stated) | -0.214% | –
